Measured values as given in PubChem BioAssay (EPA / NIEHS).
Several values for one entry are separate records, joined by “and”; a condition that tells them apart may be missing. Equal values may be shown once. Some compounds were tested as several samples or in several runs, with calls that do not always agree. Activity calls are given as the source filed them. The calls were made as follows: active = hit-call score of the fitted dose curve at least 0.9, where 1 is the maximum; inactive = score below 0.9.

Read-out: not listed separately
Test: BSK_MyoF_SRB: Viability Assessment in the BioMAP Diversity Plus: MyoF Assay (AID 2284267);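 also: total protein by SRB absorbance in parallel cultures as cytotoxicity measure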
Conditions: primary human lung fibroblasts
Procedure, shortened: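 Read-out is SRB absorbance at 560 nm, reflecting total protein in parallel lung fibroblast cultures harvested 24 h after compound addition. Cells were TCA-fixed (10%) and stained with 0.1% SRB; activity is referenced to DMSO.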

For `CC(C)(C)c1cc(CCC(=O)NCCCCCCNC(=O)CCc2cc(C(C)(C)C)c(O)c(C(C)(C)C)c2)cc(C(C)(C)C)c1O`, which outcome is on record?
The outcome was “inactive”.

For `NC(O)(C(F)(F)F)C(F)(F)F`, which outcome is on record?
Its outcome is “inactive”.

With `O=C=Nc1cccc2c(N=C=O)cccc12` as the molecule, how does the outcome read?
The outcome was “inactive”.

For `OC(O)C(F)(F)C(F)(F)F`, which outcome is on record?
Its outcome is “inactive”.

Which outcome does the source give for `CN(C(=O)C(F)(F)C(F)(F)C(F)(F)F)[Si](C)(C)C` here?
The outcome was “inactive”.

Which outcome does the source give for `CCN(CC)c1ccc2c(c1)Oc1cc(N(CC)CC)ccc1C21OC(=O)c2ccccc21` here?
Its outcome is “inactive”.

Which outcome does the source give for `Cc1ccc(O)c(-n2nc3ccccc3n2)c1` here?
The outcome was “inactive”.

For `CC(C)CCCC(C)CCO` (configuration not stated), which AC50 is on record?
The AC50 was 34.5 µM (active).

Which AC50 does the source give for `CCOC(C=C(C)CCC=C(C)C)OCC` here?
Its AC50 is 30.4 µM (active).

For `C[C@]12CC[C@H]3C(=CCc4cc(O)ccc43)[C@@H]1CCC2=O`, which outcome is on record?
The outcome was “inactive”.

With `NC(=O)C(F)(F)C(F)(F)C(F)(F)C(F)(F)C(N)=O` as the molecule, how does the outcome read?
The outcome was “inactive”.

With `Cc1cnccn1` as the molecule, how does the outcome read?
Its outcome is “inactive”.

With `CC1=CC2C3C=CC(C3)C2C1C` (configuration not stated) as the molecule, how does the outcome read?
The outcome was “inactive”.

For `Cc1cc(O)c(C(C)(C)C)cc1C(C)(C)C`, which AC50 is on record?
The AC50 was 5.29 µM (active).

Read-out: Matrix Metallopeptidase 1 (MMP1), MMP1 (gene 4312)
Test: BSK_MyoF_MMP1: BioMAP Diversity Plus: MyoF Assay for Matrix Metallopeptidase 1 (MMP1) Biomarker Activity (AID 2284268)
Conditions: primary human lung fibroblasts
Procedure, shortened: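 MMP1 measured by ELISA 24 h after dosing primary human lung fibroblasts; cytotoxicity checked in parallel cultures by sulforhodamine B total-protein staining read at 560 nm.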

With `FC(F)(F)C(F)(F)C(F)(F)CC1CO1` (configuration not stated) as the molecule, how does the outcome read?
The outcome was “inactive”.

For `Nc1cc([N+](=O)[O-])cc(Cl)c1O`, which outcome is on record?
Its outcome is “inactive”.

With `CCN(CC)c1ccc(N=Nc2ccccc2)cc1` as the molecule, how does the AC50 read?
The AC50 was 5.14 µM (active).

With `CC(C)(C)c1cc(CCC(=O)NCCCCCCNC(=O)CCc2cc(C(C)(C)C)c(O)c(C(C)(C)C)c2)cc(C(C)(C)C)c1O` as the molecule, how does the outcome read?
Its outcome is “inactive”.

Which AC50 does the source give for `OCC(F)(F)C(F)(F)C(F)(F)C(F)(F)C(F)(F)C(F)(F)C(F)(F)C(F)(F)CO` here?
The AC50 was 49.5 µM (active).

What about the outcome of the same molecule?
Its outcome is “inactive”.

With `FC(F)(F)C(F)(F)C(F)(F)C(F)(F)C(F)(F)C(F)(F)C(F)(F)CCI` as the molecule, how does the outcome read?
Its outcome is “inactive”.

For `NC(O)(C(F)(F)F)C(F)(F)F`, which outcome is on record?
The outcome was “inactive”.

Which outcome does the source give for `OCCCCC(F)(F)C(F)(F)C(F)(F)C(F)(F)F` here?
The outcome was “inactive”.

With `Cc1cc(C)c(O)c(C(C)(C)C)c1` as the molecule, how does the outcome read?
Its outcome is “inactive”.

Which outcome does the source give for `O=C=Nc1cccc2c(N=C=O)cccc12` here?
Its outcome is “inactive”.

Which outcome does the source give for `O=C(F)C1(F)C(F)(F)C(F)(F)C(F)(F)C(F)(F)C1(F)F` here?
Its outcome is “inactive”.

With `OC(O)C(F)(F)C(F)(F)F` as the molecule, how does the outcome read?
The outcome was “inactive”.

For `CN(C(=O)C(F)(F)C(F)(F)C(F)(F)F)[Si](C)(C)C`, which outcome is on record?
Its outcome is “inactive”.

Which outcome does the source give for `CCN(CC)c1ccc2c(c1)Oc1cc(N(CC)CC)ccc1C21OC(=O)c2ccccc21` here?
Its outcome is “inactive”.

Which outcome does the source give for `Brc1nc2ccccc2s1` here?
Its outcome is “inactive”.

With `Cc1ccc(O)c(-n2nc3ccccc3n2)c1` as the molecule, how does the outcome read?
Its outcome is “inactive”.

For `CC(C)CCCC(C)CCO` (configuration not stated), which AC50 is on record?
Its AC50 is 33.7 µM (active).

For `CCN(CC)c1ccc(C=O)cc1`, which outcome is on record?
The outcome was “inactive”.

With `OCCCC(F)(F)C(F)(F)C(F)(F)C(F)(F)C(F)(F)C(F)(F)C(F)(F)C(F)(F)F` as the molecule, how does the AC50 read?
Its AC50 is 16.3 µM (active).

What about the outcome of the same molecule?
Its outcome is “inactive”.

For `CCN(CC)c1ccc(C=O)c(O)c1`, which outcome is on record?
The outcome was “inactive”.

For `CCOC(C=C(C)CCC=C(C)C)OCC`, which AC50 is on record?
Its AC50 is 31.3 µM (active).

With `C[C@]12CC[C@H]3C(=CCc4cc(O)ccc43)[C@@H]1CCC2=O` as the molecule, how does the outcome read?
The outcome was “inactive”.

Which outcome does the source give for `O=C(O)CCC(F)(F)C(F)(F)C(F)(F)F` here?
The outcome was “inactive”.

Which AC50 does the source give for `Cc1ccc(S(=O)(=O)C(I)I)cc1` here?
Its AC50 is 11.2 µM (active).

With `NC(=O)C(F)(F)C(F)(F)C(F)(F)C(F)(F)C(N)=O` as the molecule, how does the outcome read?
Its outcome is “inactive”.

Which outcome does the source give for `Cc1cnccn1` here?
The outcome was “inactive”.

Which outcome does the source give for `O=C(c1ccccc1)c1ccc(O)cc1O` here?
The outcome was “inactive”.

Which outcome does the source give for `NC(=O)C(F)(F)C(F)(F)C(F)(F)F` here?
Its outcome is “inactive”.

With `O=C1C=CC(=O)N1c1ccc(Cc2ccc(N3C(=O)C=CC3=O)cc2)cc1` as the molecule, how does the AC50 read?
Its AC50 is 11.7 µM (active).

With `O=C1c2c(O)ccc(Nc3ccc(CCO)cc3)c2C(=O)c2c([N+](=O)[O-])ccc(O)c21` as the molecule, how does the AC50 read?
The AC50 was 11 µM (active).

Which outcome does the source give for `CC1=CC2C3C=CC(C3)C2C1C` (configuration not stated) here?
The outcome was “inactive”.

With `Cc1cc(O)c(C(C)(C)C)cc1C(C)(C)C` as the molecule, how does the AC50 read?
The AC50 was 9.48 µM (active).

With `O=C=NCc1cccc(CN=C=O)c1` as the molecule, how does the outcome read?
Its outcome is “inactive”.

Read-out: TIMP metallopeptidase inhibitor 1 (TIMP1), TIMP1 (gene 7076)
Test: BSK_MyoF_TIMP1: BioMAP Diversity Plus: MyoF Assay for TIMP metallopeptidase inhibitor 1 (TIMP1) Biomarker Activity (AID 2284269)
Conditions: primary human lung fibroblasts
Procedure, shortened: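 ELISA read-out of TIMP-1 from primary human lung fibroblast cultures 24 h after compound dosing; gain of signal relative to DMSO vehicle baseline defines activity.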

For `FC(F)(F)C(F)(F)C(F)(F)CC1CO1` (configuration not stated), which outcome is on record?
The outcome was “inactive”.

Which outcome does the source give for `Nc1cc([N+](=O)[O-])cc(Cl)c1O` here?
Its outcome is “inactive”.

For `CCN(CC)c1ccc(N=Nc2ccccc2)cc1`, which outcome is on record?
Its outcome is “inactive”.

Which outcome does the source give for `CC(C)(C)c1cc(CCC(=O)NCCCCCCNC(=O)CCc2cc(C(C)(C)C)c(O)c(C(C)(C)C)c2)cc(C(C)(C)C)c1O` here?
The outcome was “inactive”.

For `OCC(F)(F)C(F)(F)C(F)(F)C(F)(F)C(F)(F)C(F)(F)C(F)(F)C(F)(F)CO`, which outcome is on record?
The outcome was “inactive”.

For `FC(F)(F)C(F)(F)C(F)(F)C(F)(F)C(F)(F)C(F)(F)C(F)(F)CCI`, which outcome is on record?
The outcome was “inactive”.

With `NC(O)(C(F)(F)F)C(F)(F)F` as the molecule, how does the outcome read?
The outcome was “inactive”.

For `OCCCCC(F)(F)C(F)(F)C(F)(F)C(F)(F)F`, which outcome is on record?
The outcome was “inactive”.

With `Cc1cc(C)c(O)c(C(C)(C)C)c1` as the molecule, how does the AC50 read?
The AC50 was 31.6 µM (active).

Which outcome does the source give for `O=C=Nc1cccc2c(N=C=O)cccc12` here?
The outcome was “inactive”.

For `O=C(F)C1(F)C(F)(F)C(F)(F)C(F)(F)C(F)(F)C1(F)F`, which outcome is on record?
Its outcome is “inactive”.

For `OC(O)C(F)(F)C(F)(F)F`, which outcome is on record?
Its outcome is “inactive”.

With `CN(C(=O)C(F)(F)C(F)(F)C(F)(F)F)[Si](C)(C)C` as the molecule, how does the outcome read?
The outcome was “inactive”.

With `CCN(CC)c1ccc2c(c1)Oc1cc(N(CC)CC)ccc1C21OC(=O)c2ccccc21` as the molecule, how does the outcome read?
The outcome was “inactive”.

With `Brc1nc2ccccc2s1` as the molecule, how does the outcome read?
The outcome was “inactive”.

For `Cc1ccc(O)c(-n2nc3ccccc3n2)c1`, which outcome is on record?
Its outcome is “inactive”.

For `CC(C)CCCC(C)CCO` (configuration not stated), which outcome is on record?
Its outcome is “inactive”.

With `CCN(CC)c1ccc(C=O)cc1` as the molecule, how does the outcome read?
The outcome was “inactive”.

With `OCCCC(F)(F)C(F)(F)C(F)(F)C(F)(F)C(F)(F)C(F)(F)C(F)(F)C(F)(F)F` as the molecule, how does the AC50 read?
The AC50 was 14.5 µM (active) and 13.7 µM (active).

With `CCN(CC)c1ccc(C=O)c(O)c1` as the molecule, how does the outcome read?
The outcome was “inactive”.

Which AC50 does the source give for `CCOC(C=C(C)CCC=C(C)C)OCC` here?
The AC50 was 3.97 µM (active).

For `C[C@]12CC[C@H]3C(=CCc4cc(O)ccc43)[C@@H]1CCC2=O`, which outcome is on record?
The outcome was “inactive”.

For `O=C(O)CCC(F)(F)C(F)(F)C(F)(F)F`, which outcome is on record?
The outcome was “inactive”.

Which AC50 does the source give for `Cc1ccc(S(=O)(=O)C(I)I)cc1` here?
The AC50 was 5.97 µM (active).

Which outcome does the source give for `NC(=O)C(F)(F)C(F)(F)C(F)(F)C(F)(F)C(N)=O` here?
Its outcome is “inactive”.

Which outcome does the source give for `Cc1cnccn1` here?
The outcome was “inactive”.

With `O=C(c1ccccc1)c1ccc(O)cc1O` as the molecule, how does the outcome read?
Its outcome is “inactive”.

Which outcome does the source give for `NC(=O)C(F)(F)C(F)(F)C(F)(F)F` here?
Its outcome is “inactive”.

Which AC50 does the source give for `O=C1C=CC(=O)N1c1ccc(Cc2ccc(N3C(=O)C=CC3=O)cc2)cc1` here?
The AC50 was 5.94 µM (active).

For `O=C1c2c(O)ccc(Nc3ccc(CCO)cc3)c2C(=O)c2c([N+](=O)[O-])ccc(O)c21`, which outcome is on record?
The outcome was “inactive”.

With `CC1=CC2C3C=CC(C3)C2C1C` (configuration not stated) as the molecule, how does the outcome read?
Its outcome is “inactive”.

Which AC50 does the source give for `Cc1cc(O)c(C(C)(C)C)cc1C(C)(C)C` here?
The AC50 was 7.71 µM (active).

For `O=C=NCc1cccc(CN=C=O)c1`, which outcome is on record?
Its outcome is “inactive”.
